In the supplement of paper PMC6555819:

The sequences below were run on VDR:RXRa (NR concentration 270 nM, RXRa partner concentration 90 nM) (assay: PBM binding z-score (relative to random genomic background probes); higher = stronger binding; sequences stand for … in GC…GCGATTGACAGCGTAGAATGAAGG).
Procedure: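 Protein-binding microarray (Agilent 4x180K custom design, double-stranded 60-nt probes: 5' GC cap, 34-nt variable region, 24-nt constant primer region; full probe sequence given). Purified or IVT nuclear receptor:RXRα heterodimers (3:1 NR:RXRα, mostly 270:90 nM) or homodimers were incubated for 1 h in PBS with 2% milk and no ligand, then detected with Alexa488 antibodies. Fluorescence from o1-orientation probes (~5 replicates averaged) was converted to z-scores against 500 random hg19 background probes. Variable regions are seed direct-repeat (DR0–DR5) sites, all their single-nucleotide variants and half-site ablations.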

In order of falling PBM binding z-score:
1. CAAACTAGGTGACAGAGGTCAAAGTCCGTGCGTA  6.42
2. CAAGCTAGGTCACCGGAAGGTCAAAGTCCGCATG  6.18
3. TCTAGTTGGTCACGGAGGTCACACCCGACGGGTA  5.67
4. CAAACTAGGTTAAAGGTCAAAGTCGAGCCAACCA  5.47
5. ATATGTAGGTTAGCTAGGGTCATTCAGACTAGGC  5.2
6. AATACAGGGTCATCGTAGACCAGAGTACGCACAG  5.04
7. CGTCCAAGGTTATAGGAGGTCAGTGAAGACAGAT  4.85
8. ATATGTAGCTTATCGGGTCATTCAGTTTGCGCAT  4.71
9. CCTACTGGGCAAAAGGTCATTGATTCCAATGCTC  4.44
10. AATACAGGGTCACTACGCCAGAGTAGGTACGAAT  4.39
11. CCTTACGGGTCACTGTCAGGTTATAGCATTTGGA  3.87
12. ATCTCTAGGTAACGAGTTCAGTGAAAGAGAGGAC  3.5
13. ATACCAAGGTGATCGTGGGGTCGTTGATACTAAC  3.44
14. CCTACTGGGCCTCGAAAGGTCATTGATTCAGTGA  3.34
15. AGAACGAGGGCAATAAGTTGATAGCACGGGTGGC  3.26
16. GCTAGTTGGTCAGTAAAAGGTCAGACACCGGTCG  2.38
17. CTCGAAAGGTCGGTAGAGGTGAGTATACGGATAA  2.05
18. CCGACTGGGGCAGAGAGGTTACCATACCATCCGG  1.73
19. AGTATGAGGTTACCAAAGATCAGGGAAACGCTTG  1.41
20. ACAGACAGGTCAGTGAAGGTAACTCAGCTGGACG  1.41
21. CCTCCGAGGACAGAAGGTCAGAGCTGTCCGCTTT  1.36
22. TGAATGAGGTTAAAGATCTGGGAACGTGGCGTCG  1.31
23. CTCGAAAGGTCGGTTGAAGTGAGTATACGGATAA  1.23
24. ATCTCTAGGTAAAAATAGTTCAGTGAATGCAAAT  1.11
25. CCAACTAGGTCAGAACAGGACAGTGAAGGATGAT  1.08
26. TCTTGTAGATTAACAGGAGGTTAAGAAAGATCGA  0.91
27. GCGAGCAGGCCATTTGGGTCACTCAATGACGGGC  0.881
28. TCATATAGGTAAGTGCTAGGTGAAAGTCCGATCT  0.679
29. ACTAGCAGGCCAAGTTTGGGTCAATCAAACAAAG  0.502
30. CAGCGTAGGTCAGGGCCAGTATAGGAGGAACGTT  0.388
31. CCTAGCAGGCCAATCTGGTTCACTCAAGGCTTGA  0.38
32. GCATATAGGTAATGCAAGGTGAAAGTCCGATTGT  0.358
33. TCTTGTAGATCAAGCCGGTTAAGAAAGCCTGAGT  0.32
34. GCAGACAGGTTAAACGCAGGTAACTCAGGGTGGC  0.135
35. ACAGACAGGTGATGAAGGTAACTCATGCTATCAT  0.111
36. TCGAGTAGGTTACCGATGGGGCATTCAGCTTTCT  0.0364
37. AATACATGGTCACTAGGCCAGAGTAGGTACGAAT  -0.0294
38. TCTCGGAGGACACGATGGTCAGAGCTTTCCAGAG  -0.133
39. ACTATTAGTTGAGACGAAGGCAACCGATAGGTTG  -0.504
40. AGAACGATGGCACGCTGAGTTGATAGCAGAGTAG  -0.574
